Consider seven compounds from PubChem BioAssay (EPA / NIEHS).

For assay [1], the target named is Paired box protein Pax-6 (Homo sapiens) (UniProt P26367). The assay is described as follows: ATG_Pax6_CIS: Attagene CIS-FACTORIAL HepG2 Assay for human Paired Box 6 (PAX6) (AID 2282956). To be noted: HepG2 CIS-FACTORIAL PAX6 reporter transcription, RNA readout; actives raise or lower the signal. The method in brief: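 HepG2 cells transiently transfected with multiplexed cis-promoter reporter units (endogenous TF activity) were dosed for 24 h. Reporter mRNA was quantified by RT-PCR, 6-FAM labeling, HpaI digestion and capillary electrophoresis; bidirectional fitting versus DMSO baseline.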

The nature of assay [2]: ATG_PXRE_CIS: Attagene CIS-FACTORIAL HepG2 Assay for human Pregnane X Receptor Element (PXRE) (AID 2282957). To be noted: HepG2 Attagene CIS-FACTORIAL PXRE reporter, mRNA; actives raise or lower the signal. The gist of the method: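 Multiplexed cis-reporter assay in transiently transfected human HepG2 cells; 24 h chemical exposure. Reporter transcripts quantified by RT-PCR with fluorescent labeling and capillary electrophoresis.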

Assay [3] can be described thus: ATG_PPRE_CIS: Attagene CIS-FACTORIAL HepG2 Assay for human Peroxisome Proliferator-activated Response Element (PPRE) (AID 2282958). Conditions: HepG2 PPRE cis-element reporter, Attagene transcription factor profiling; actives raise or lower the signal. The gist of the method: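 DMSO served as negative control and baseline for bidirectional curve fitting. Signal came from PPRE-regulated reporter mRNA in HepG2 cells, measured 24 h post-dosing by RT-PCR, 6-FAM primer extension and capillary electrophoresis.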

A short description of assay [4]: ATG_RORE_CIS: Attagene CIS-FACTORIAL HepG2 Assay for human RAR-related Orphan Receptor Element (RORE) (AID 2282959). To be noted: HepG2 Attagene cis-factorial RORE reporter, mRNA; actives raise or lower the signal. The gist of the method:
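Transfect HepG2 with MRTUs; treat 24 h; extract RNA; RT with oligo(dT); PCR with reporter-specific primers; 6-FAM primer extension; HpaI digest 2 h at 37 C; capillary electrophoresis. Fit vs DMSO, bidirectional.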

The nature of assay [5]: ATG_Sox_CIS: Attagene CIS-FACTORIAL HepG2 Assay for human SRY-box transcription factor (SOX) (AID 2282960). Conditions: HepG2 Attagene cis-factorial SOX reporter, mRNA; actives raise or lower the signal. The method in brief:
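Fluorescence-labelled cDNA fragments from reporter transcripts, sized by CE, give the signal. Cells: HepG2, transiently transfected with cis-regulated reporter units. Exposure 24 h; DMSO negative control; bidirectional curve fitting.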

The target in assay [6] is Transcription factor Sp1 (Homo sapiens) (UniProt P08047). Nature of the assay: ATG_Sp1_CIS: Attagene CIS-FACTORIAL HepG2 Assay for human Specificity Protein 1 (Sp1) (AID 2282961). To be noted: HepG2 Sp1 cis-reporter transcription, actives raise or lower the signal. The gist of the method: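 Chemicals are dosed onto HepG2 cells transfected with multiple cis-promoter reporter constructs, and after 24 h reporter RNA is reverse-transcribed, PCR-amplified and resolved by capillary electrophoresis for fluorescence quantitation; activity is scored up or down against DMSO.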

Assay [7] can be described thus: ATG_SREBP_CIS: Attagene CIS-FACTORIAL HepG2 Assay for human Sterol Regulatory Element Binding (SREBP) (AID 2282962). To be noted: HepG2 Attagene cis-factorial SREBP reporter, mRNA; actives raise or lower the signal. The gist of the method: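 HepG2 cells transiently transfected with multiplexed cis-element reporter units report endogenous transcription factor activity. After 24 h of chemical exposure, reporter mRNA was quantified by RT-PCR, 6-FAM labelling, HpaI digestion and capillary electrophoresis; bidirectional fits used DMSO as baseline.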

The target in assay [8] is Signal transducer and activator of transcription 3 (Homo sapiens) (UniProt P40763). Nature of the assay: ATG_STAT3_CIS: Attagene CIS-FACTORIAL HepG2 Assay for human Signal Transducer and Activator of Transcription 3 (STAT3) (AID 2282963). Conditions: HepG2, Attagene cis-factorial STAT3 reporter transcription; actives raise or lower the signal. The gist of the method: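 After a 24 h compound incubation, total RNA from MRTU-transfected HepG2 cells was converted to cDNA and reporter sequences PCR-amplified, labelled and profiled by capillary electrophoresis. Gain and loss of signal were referenced to DMSO.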

Assay [9] can be described thus: ATG_TA_CIS: Attagene CIS-FACTORIAL HepG2 Assay for human TA Basal Promoter (AID 2282964). To be noted: HepG2 Attagene CIS-factorial TA basal promoter reporter; actives raise or lower the signal. The gist of the method: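 Steps: transfect HepG2 with MRTUs; dose 24 h; isolate RNA, DNase-treat, reverse-transcribe; PCR and FAM-label reporter cDNA; digest with HpaI 2h at 37 C; run capillary electrophoresis. Activity fitted both directions against DMSO.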

A short description of assay [10]: ATG_TCF_b_cat_CIS: Attagene CIS-FACTORIAL HepG2 Assay for human T-Cell-Factor with beta-catenin (TCF/b-cat) (AID 2282965). To be noted: HepG2 TCF/beta-catenin cis-reporter transcription, actives raise or lower the signal. The gist of the method:
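Endogenous transcription factor activity is captured through cis-promoter reporter constructs transiently introduced into human HepG2 liver cells. Induced reporter mRNA is measured after 24 h and fitted bidirectionally relative to DMSO.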

Assay [11] is described as follows: ATG_TAL_CIS: Attagene CIS-FACTORIAL HepG2 Assay for human TAL Basal Promoter (AID 2282966).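 Further: background control endpoint measuring basal TAL promoter reporter mRNA not a specific factor.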 Conditions: HepG2 Attagene cis-factorial TAL promoter reporter; actives raise or lower the signal. The method in brief:
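Steps: transfect HepG2 with multiple reporter transcription units; dose 24 h; isolate RNA, reverse-transcribe, PCR-amplify, label with 6-FAM, digest with HpaI; resolve by capillary electrophoresis. Bidirectional fitting against DMSO baseline.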

Assay [12] is described as follows: ATG_TGFb_CIS: Attagene CIS-FACTORIAL HepG2 Assay for human Transforming Growth Factor (TGF) (AID 2282967). Conditions: HepG2 Attagene CIS TGFb reporter, mRNA transcription; actives raise or lower the signal. The gist of the method: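 Cells were dosed for 24 hours, after which total RNA was reverse-transcribed and reporter sequences amplified, labeled and sized by capillary electrophoresis. Activity was fitted in both directions against DMSO.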

In assay [13] the target is Estrogen receptor (Homo sapiens) (UniProt P03372). The assay is described as follows: ATG_ERa_TRANS: Attagene TRANS-FACTORIAL HepG2 Assay for human Estrogen Receptor alpha (ERa) (AID 2282970; active means hit-call score of the fitted dose curve at least 0.9, where 1 is the maximum). To be noted: HepG2 Attagene TRANS ERa GAL4 reporter, mRNA. The gist of the method: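 Multiplexed cell-based reporter format in HepG2: chimeric ERa-Gal4 protein drives GAL4-UAS reporter transcription. Fluorescent reporter mRNA quantified by capillary electrophoresis 24 hours after dosing; endpoint fitted as signal gain against DMSO.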

Assay [14] has as its target X-box-binding protein 1 (Homo sapiens) (UniProt P17861). The assay is described as follows: ATG_Xbp1_CIS: Attagene CIS-FACTORIAL HepG2 Assay for human X-box Binding Protein 1 (XBP1) (AID 2282972). Conditions: HepG2 XBP1 cis-element reporter, Attagene multiplex; actives raise or lower the signal. The method in brief:
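HepG2 cells transiently transfected with cis-regulated multiple reporter transcription units; endogenous transcription factor activity measured 24 hours after chemical dosing. Reporter mRNA quantified by RT-PCR, 6-FAM primer extension, HpaI digestion and capillary electrophoresis; bidirectional fitting versus DMSO.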

Assay [15] is described as follows: ATG_M_19_TRANS: Attagene TRANS-FACTORIAL HepG2 Assay for M19 Transcription Factor (Internal Marker) (AID 2282974; active means hit-call score of the fitted dose curve at least 0.9, where 1 is the maximum). Conditions: HepG2 Attagene TRANS-FACTORIAL M19 internal marker reporter. The gist of the method: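 Multiplexed TRANS format: HepG2 liver cells bearing transient GAL4-UAS reporter units, chemical treatment 24 h, reporter transcripts quantified by RT-PCR plus capillary electrophoresis. DMSO defines baseline.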

Assay [16] is described as follows: ATG_GAL4_TRANS: Attagene TRANS-FACTORIAL HepG2 Assay for GAL4 (Internal Marker) (AID 2282976; active means hit-call score of the fitted dose curve at least 0.9, where 1 is the maximum). To be noted: HepG2 Attagene TRANS GAL4 internal marker reporter. The method in brief: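 Liver HepG2 line bearing multiplexed GAL4-UAS reporter constructs; 24 h chemical treatment. Transcripts were quantified as fluorescent fragments on capillary electrophoresis after RT-PCR and HpaI cut, with activity fitted upward from DMSO.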

The nature of assay [17]: ATG_VDRE_CIS: Attagene CIS-FACTORIAL HepG2 Assay for human Vitamin D Receptor Element (VDRE) (AID 2282968). Conditions: HepG2 VDRE cis-reporter transcription, actives raise or lower the signal. The method in brief:
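In transiently transfected HepG2 liver cells, gain or loss of reporter mRNA after 24 h exposure is scored relative to DMSO, using fluorescence detection by capillary electrophoresis of RT-PCR products.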

For assay [18], the target named is Nuclear receptor subfamily 1 group I member 3 (Homo sapiens) (UniProt Q14994). The assay is described as follows: ATG_CAR_TRANS: Attagene TRANS-FACTORIAL HepG2 Assay for human Constitutive Androstane Receptor (CAR) (AID 2282969; active means hit-call score of the fitted dose curve at least 0.9, where 1 is the maximum;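 further: activators raise reporter mRNA above DMSO so AC50 marks induction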). To be noted: HepG2 Attagene TRANS-FACTORIAL CAR reporter. The gist of the method:
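Readout is reporter mRNA induction, quantified by fluorescent primer extension and capillary electrophoresis after RT-PCR. Cells were HepG2 transiently carrying chimeric NR-Gal4 constructs with GAL4-UAS reporters, treated for 24 h; activity scored upward from DMSO.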

Assay [19] addresses Steroid hormone receptor ERR1 (Homo sapiens) (UniProt P11474). The assay is described as follows: ATG_ERRa_TRANS: Attagene TRANS-FACTORIAL HepG2 Assay for human Estrogen-Related Receptor alpha (ERRa) (AID 2282971; active means hit-call score of the fitted dose curve at least 0.9, where 1 is the maximum). To be noted: HepG2 Attagene TRANS reporter, ERRa transactivation. The method in brief:
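Signal gain relative to DMSO for an ERRa-Gal4 chimeric receptor, read as reporter mRNA by RT-PCR/capillary electrophoresis. Human HepG2 liver cells, transient multiplex reporter transfection, 24 h chemical exposure.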

Records with an inconclusive call do not appear. Active and inactive are the calls of the source. How the source made its calls, unless noted: active means hit-call score of the fitted dose curve at least 0.9, where 1 is the maximum; inactive means score below 0.9.

Sequence of Signal transducer and activator of transcription 3 (Homo sapiens) (P40763 whole entry, looked up): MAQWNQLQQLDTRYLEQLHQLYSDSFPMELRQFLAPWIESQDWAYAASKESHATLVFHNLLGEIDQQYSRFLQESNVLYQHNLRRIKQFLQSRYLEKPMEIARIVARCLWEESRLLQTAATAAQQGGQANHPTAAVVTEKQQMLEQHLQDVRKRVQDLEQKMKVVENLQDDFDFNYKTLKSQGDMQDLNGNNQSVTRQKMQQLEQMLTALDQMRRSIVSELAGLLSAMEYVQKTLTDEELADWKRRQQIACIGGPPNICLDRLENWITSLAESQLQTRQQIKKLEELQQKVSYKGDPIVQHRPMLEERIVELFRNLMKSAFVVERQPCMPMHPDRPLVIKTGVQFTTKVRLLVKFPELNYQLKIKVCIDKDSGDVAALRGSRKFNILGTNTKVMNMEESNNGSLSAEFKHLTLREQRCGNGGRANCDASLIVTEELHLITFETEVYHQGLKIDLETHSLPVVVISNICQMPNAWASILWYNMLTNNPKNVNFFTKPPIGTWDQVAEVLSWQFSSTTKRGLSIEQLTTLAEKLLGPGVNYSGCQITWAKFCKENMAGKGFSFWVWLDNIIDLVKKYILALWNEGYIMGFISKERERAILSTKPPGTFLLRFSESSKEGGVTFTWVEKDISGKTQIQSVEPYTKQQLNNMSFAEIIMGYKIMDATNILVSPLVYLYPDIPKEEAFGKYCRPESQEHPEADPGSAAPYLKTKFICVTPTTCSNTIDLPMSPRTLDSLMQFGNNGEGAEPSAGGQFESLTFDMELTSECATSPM
Sequence of X-box-binding protein 1 (Homo sapiens) (P17861 whole entry, looked up): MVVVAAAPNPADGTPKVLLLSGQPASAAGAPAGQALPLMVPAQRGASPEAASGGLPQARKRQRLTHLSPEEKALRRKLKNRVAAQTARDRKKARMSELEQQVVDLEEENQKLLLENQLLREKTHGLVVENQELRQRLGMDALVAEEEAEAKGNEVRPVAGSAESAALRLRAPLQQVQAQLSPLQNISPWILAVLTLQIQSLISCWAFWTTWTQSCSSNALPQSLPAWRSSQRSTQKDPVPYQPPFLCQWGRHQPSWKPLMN
Sequence of Transcription factor Sp1 (Homo sapiens) (P08047 whole entry, looked up): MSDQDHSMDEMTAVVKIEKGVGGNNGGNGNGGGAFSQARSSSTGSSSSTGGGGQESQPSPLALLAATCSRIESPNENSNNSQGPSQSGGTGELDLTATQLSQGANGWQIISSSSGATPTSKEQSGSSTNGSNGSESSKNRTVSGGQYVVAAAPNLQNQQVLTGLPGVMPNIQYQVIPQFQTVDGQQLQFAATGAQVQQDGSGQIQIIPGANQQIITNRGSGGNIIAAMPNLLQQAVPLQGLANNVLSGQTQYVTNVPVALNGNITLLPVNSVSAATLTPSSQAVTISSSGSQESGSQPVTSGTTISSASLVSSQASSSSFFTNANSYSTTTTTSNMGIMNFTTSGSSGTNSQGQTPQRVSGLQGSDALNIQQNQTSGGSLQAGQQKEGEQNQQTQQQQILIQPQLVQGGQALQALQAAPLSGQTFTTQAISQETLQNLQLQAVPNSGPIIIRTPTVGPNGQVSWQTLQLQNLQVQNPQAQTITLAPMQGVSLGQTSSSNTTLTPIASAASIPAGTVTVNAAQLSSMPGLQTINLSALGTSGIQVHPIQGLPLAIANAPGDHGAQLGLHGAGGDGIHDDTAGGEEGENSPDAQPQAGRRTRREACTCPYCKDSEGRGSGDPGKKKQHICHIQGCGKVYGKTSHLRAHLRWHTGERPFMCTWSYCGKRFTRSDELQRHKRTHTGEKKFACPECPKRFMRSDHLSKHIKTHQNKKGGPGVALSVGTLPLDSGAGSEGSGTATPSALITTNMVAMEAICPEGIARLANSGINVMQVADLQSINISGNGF
Sequence of Estrogen receptor (Homo sapiens) (P03372 whole entry, looked up, the tested form may be a part): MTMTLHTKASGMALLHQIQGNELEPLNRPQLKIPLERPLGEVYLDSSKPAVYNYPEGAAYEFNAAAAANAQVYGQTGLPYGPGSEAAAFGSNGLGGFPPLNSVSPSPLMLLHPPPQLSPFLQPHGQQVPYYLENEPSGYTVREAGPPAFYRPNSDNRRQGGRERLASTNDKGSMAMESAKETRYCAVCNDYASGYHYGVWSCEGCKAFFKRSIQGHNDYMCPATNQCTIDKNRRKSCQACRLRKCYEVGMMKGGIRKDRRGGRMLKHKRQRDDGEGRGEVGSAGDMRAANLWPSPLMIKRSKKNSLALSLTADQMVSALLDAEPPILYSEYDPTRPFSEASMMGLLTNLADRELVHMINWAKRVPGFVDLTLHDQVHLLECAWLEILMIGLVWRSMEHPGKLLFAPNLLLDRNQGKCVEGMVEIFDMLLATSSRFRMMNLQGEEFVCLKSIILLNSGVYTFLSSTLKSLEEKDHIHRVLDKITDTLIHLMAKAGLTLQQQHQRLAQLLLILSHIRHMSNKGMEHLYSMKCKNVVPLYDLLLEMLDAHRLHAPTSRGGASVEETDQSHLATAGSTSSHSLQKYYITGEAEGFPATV
Sequence of Paired box protein Pax-6 (Homo sapiens) (P26367 whole entry, looked up): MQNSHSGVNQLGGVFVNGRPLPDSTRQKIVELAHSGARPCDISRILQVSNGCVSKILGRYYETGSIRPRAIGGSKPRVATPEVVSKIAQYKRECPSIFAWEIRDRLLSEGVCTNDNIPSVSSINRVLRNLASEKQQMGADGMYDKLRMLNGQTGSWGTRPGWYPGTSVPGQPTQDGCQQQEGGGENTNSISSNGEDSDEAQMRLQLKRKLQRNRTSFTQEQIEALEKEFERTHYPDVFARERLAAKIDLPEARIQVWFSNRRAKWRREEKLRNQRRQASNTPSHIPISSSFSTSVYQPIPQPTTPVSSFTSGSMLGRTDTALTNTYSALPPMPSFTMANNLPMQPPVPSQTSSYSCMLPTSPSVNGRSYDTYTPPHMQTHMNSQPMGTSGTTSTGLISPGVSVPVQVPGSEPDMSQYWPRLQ
Sequence of Steroid hormone receptor ERR1 (Homo sapiens) (P11474 whole entry, looked up, the tested form may be a part): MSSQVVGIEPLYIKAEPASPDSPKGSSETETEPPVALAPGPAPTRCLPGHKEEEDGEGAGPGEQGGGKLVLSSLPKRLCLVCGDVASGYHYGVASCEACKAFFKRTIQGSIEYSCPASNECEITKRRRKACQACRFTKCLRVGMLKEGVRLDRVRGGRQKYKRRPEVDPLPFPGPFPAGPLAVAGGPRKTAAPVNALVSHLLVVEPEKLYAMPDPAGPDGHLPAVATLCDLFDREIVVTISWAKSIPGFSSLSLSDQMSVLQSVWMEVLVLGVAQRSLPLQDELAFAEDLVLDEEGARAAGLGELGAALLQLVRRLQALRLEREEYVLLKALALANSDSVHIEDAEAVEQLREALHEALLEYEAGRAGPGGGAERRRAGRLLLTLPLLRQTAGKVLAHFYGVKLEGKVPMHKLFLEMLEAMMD
Sequence of Nuclear receptor subfamily 1 group I member 3 (Homo sapiens) (Q14994 whole entry, looked up, the tested form may be a part): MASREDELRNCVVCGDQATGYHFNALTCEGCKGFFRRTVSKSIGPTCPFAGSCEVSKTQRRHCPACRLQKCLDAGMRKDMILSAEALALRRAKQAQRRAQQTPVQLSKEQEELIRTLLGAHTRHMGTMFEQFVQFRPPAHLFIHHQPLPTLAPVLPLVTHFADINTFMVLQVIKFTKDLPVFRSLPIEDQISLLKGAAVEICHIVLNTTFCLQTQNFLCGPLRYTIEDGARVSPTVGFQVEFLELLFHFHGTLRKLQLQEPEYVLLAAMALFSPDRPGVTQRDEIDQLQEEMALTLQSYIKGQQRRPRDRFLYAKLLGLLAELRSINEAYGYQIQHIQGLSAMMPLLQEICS

`Brc1ccccn1`: the compound was called inactive in assay [1], in assay [2], in assay [3], in assay [4], in assay [5] and in [6]. Also, the result in assay [7], in assay [8], in assay [9], in assay [10], in assay [11] and in assay [12] was inactive. Moreover, the outcome in assay [13], in assay [14], in [15] and in assay [16] was inactive.

`C=CC(=O)OCC(F)(F)C(F)(F)C(F)(F)C(F)(F)C(F)(F)C(F)(F)C(F)(F)C(F)F`: the AC50 (commonly the midpoint of the concentration-response curve, whichever way the signal moves) in assay [2] is 38.3 µM (active); in assay [5], 271 µM (active); in [13] it was 1.52 µM (active). In addition, the compound was called inactive in assay [3], in assay [6], in [7], in assay [8], in assay [9] and in assay [11]. In addition, the call in assay [12], in assay [17], in assay [18] and in assay [14] was inactive.

With `OCC1CCCO1` (centres undefined), the compound was called inactive in assay [2], in assay [3], in assay [4], in assay [5], in [6] and in [7]. The outcome in assay [8], in [9], in assay [11], in [12], in assay [17] and in assay [14] was inactive.

Take `CCCCCCCC/C=C\CCCCCCCC(=O)N(C)CC(=O)O`: the result in assay [1], in assay [4], in [5], in assay [6], in assay [8] and in [9] was inactive. The call in assay [10], in assay [11], in assay [12], in [17], in assay [13] and in [14] was inactive. For the same compound, the call in assay [15] was inactive. Further, the AC50 is 16 µM (active) in assay [2], 3.73 µM (active) in assay [3] and 11.1 µM (active) in [7].

Regarding `C[Si](C)O[Si](C)C`, the call in assay [1], in [2], in [3], in assay [4], in assay [5] and in assay [6] was inactive. Further, the outcome in assay [7], in assay [8], in [9], in assay [10], in [11] and in [12] was inactive. Moreover, the call in assay [14], in assay [15] and in assay [16] was inactive.

With `O=S(=O)(OCC(F)(F)F)C(F)(F)C(F)(F)C(F)(F)C(F)(F)F`, the outcome in assay [1], in [2], in assay [3], in assay [4], in assay [5] and in assay [6] was inactive. Further, the result in [7], in assay [8], in assay [12], in [18], in [19] and in assay [14] was inactive. Further, the outcome in assay [15] and in [16] was inactive. The concentration at half-maximal activity (AC50) in assay [10] was 104 µM (active); in assay [11] it was 150 µM (active).

Consider `Nc1c(Br)cc([N+](=O)[O-])cc1Br`, for which the compound was classed as inactive in assay [1], in assay [3], in assay [4], in assay [5], in [6] and in assay [7]. In addition, the compound was called inactive in assay [8], in assay [9], in [10], in assay [11], in [12] and in assay [13]. Moreover, the compound was classed as inactive in assay [19], in [14] and in [16]. Also, the half-maximal activity concentration (AC50) in assay [2] is 26.7 µM (active).
